Assay results published in PubChem BioAssay (Tox21).
Records with an inconclusive call do not appear. Unmarked numbers belong to inactive results. The source made the active and inactive calls. The call rests on the fitted dose curve; in most records, active means well fitted inhibition curve with a large enough effect in the repeat runs; inconclusive means weak or mixed curves; inactive means no such curve, though single readings can be large or run the other way.

The molecules below were run against Cytochrome P450 3A4 (Homo sapiens) (UniProt P08684) (assay: Cytochrome P450 Family 3 Subfamily A Member 4 (CYP3A4) small molecule antagonists: luciferase reporter qHTS assay (AID 1671201; further: nearly all actives have a fitted effect of over 50% in size)). Conditions: P450-Glo CYP3A4 enzyme, luciferin luminescence, 1 h; series mostly up to 115 µM; activity change, negative = inhibition: at the top concentration.
Source text: National Center for Advancing Translational Sciences [NCATS]
U.S. Environmental Protection Agency [EPA]
National Institutes of Environmental Health Sciences [NIEHS]
National Toxicology Program [NTP]
U.S. Food and Drug Administration [FDA]
Cytochrome P450 (CYP) enzymes are membrane-bound hemeproteins that play a key role in metabolism of drugs and xenobiotics. Evaluation of the effect of chemicals on CYP isozymes is useful to minimize the adverse drug reactions and toxicities in drug development process. Tox21 chemicals were tested for their effect on CYP enzyme activities by using P450-Glo (TM) screening systems (Promega Corporation, Madison, WI). These systems provide a luminescent method containing proluciferin substrates and are converted to luciferin products by CYP isozymes. The luciferin products formed are detected with a luciferin detection reagent, and the amount of light produced is proportional to CYP activity. P450-Glo (TM) CYP3A4 screening system (Catalog. No. V9910) was used to detect the compounds that interfere in CYP3A4 activity. The positive control compound used for CYP3A4 assay is ketoconazole (Sigma-Aldrich, St. Louis, MO).
Tox21 Assay Protocol Summary:
Two ul of enzyme-substrate mix was dispensed into medium binding white/solid 1536-well plates (Greiner Bio-One North America Inc., Monroe, NC) using a BioRaptr Flying Reagent Dispenser (FRD, Beckman Coulter, Brea, CA). Compounds dissolved in DMSO and positive control (ketoconazole) were transferred to the assay plates at 23 nl using a Pintool station (Wako, San Diego, CA). The assay plates were incubated at room temperature for 10 min. Then 2 ul of NADPH regeneration solution was added to each well of the assay plates using an FRD and incubated at room temperature for 1 h. The reaction was stopped by adding 4 ul of detection reagent using an FRD and after 20 min incubation at room temperature the luminescence signal was measured using a ViewLux plate reader (Perkin Elmer, Shelton, CT). Data were expressed as relative luminescence units.
On the % scale 0 is the no-effect control and ±100 the full control effect; potency means the concentration at half of the fitted maximal effect.

Chain of Cytochrome P450 3A4 (Homo sapiens) (P08684 whole entry, looked up): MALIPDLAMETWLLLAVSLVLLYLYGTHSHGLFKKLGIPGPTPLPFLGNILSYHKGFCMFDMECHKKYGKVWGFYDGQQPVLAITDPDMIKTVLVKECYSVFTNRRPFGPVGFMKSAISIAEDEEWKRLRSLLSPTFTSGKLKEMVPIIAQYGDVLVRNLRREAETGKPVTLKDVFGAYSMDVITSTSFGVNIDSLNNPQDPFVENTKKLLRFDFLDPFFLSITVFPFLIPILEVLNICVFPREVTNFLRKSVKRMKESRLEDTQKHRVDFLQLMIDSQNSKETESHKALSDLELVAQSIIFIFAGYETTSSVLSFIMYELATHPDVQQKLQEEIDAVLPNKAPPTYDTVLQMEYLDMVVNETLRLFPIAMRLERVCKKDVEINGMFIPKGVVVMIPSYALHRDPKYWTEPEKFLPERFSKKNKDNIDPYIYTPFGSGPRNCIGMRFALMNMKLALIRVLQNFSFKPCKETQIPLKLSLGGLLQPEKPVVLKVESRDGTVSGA

Compound | activity change, negative = inhibition | Potency
CCCCCCCCCCCCN1CCOCC1 | 10.1% | 
O=C(O)c1ccc2c(c1)nc(C(=O)NC1CCN(C3CC3)CC1)n2Cc1cc(-c2ccc(Cl)s2)on1 | 1.57% [at 23.6 µM] | 
COC(=O)Cc1cccc2ccccc12 | 46.3% | 
CC(C)(C)NCC(O)COc1ccc(NC(=O)NC2CCCCC2)cc1 (stereo not given) | 8.29% [at 52.9 µM] | 
Clc1cc(Cl)c2c(c1)N=C1CCCCCN1C2 | 27.4% [at 52.9 µM] | 
CCCCCCCCCCCCCCCCN | 15.1% [at 52.9 µM] | 
COc1cc(CNC(=O)CCCC/C=C/C(C)C)ccc1O |  | 12.3 µM (active)
NC(=O)c1ccccc1C(N)=O |  | 63.5 µM (active)
CC(C(=O)O)c1ccc(/C=C2\CCCCC2=O)cc1 (stereo not given) | -3.06% [at 52.9 µM] | 
CC(C)Cc1nccs1 | -7.21% | 
CCc1ccc(C(=O)C(C)CN2CCCCC2)cc1 (stereo not given) | -14.5% [at 52.9 µM] | 
COC(=O)c1cc(Cl)ccc1[N+](=O)[O-] | 17.8% | 
CC(C)Oc1ccccc1O | 3.77% | 
CCCc1ccc(OC)cc1 | -1.96% | 
CCC1=C(C)CN(C(=O)NCCc2ccc(S(=O)(=O)NC(=O)NC3CCC(C)CC3)cc2)C1=O (stereo not given) | -13.3% [at 52.9 µM] | 
CCOC(=O)CC(O)(CC(=O)OCC)C(=O)OCC | 5.21% | 
COc1cc(C)c(Cc2cnc(N)nc2N)cc1OC | -1.51% [at 52.9 µM] | 
CCCCCCCCS | 12.8% | 
O=c1c2ccccc2oc2ccccc12 | 42.6% | 
CC(=O)S[C@H](C(=O)N[C@H]1Cc2ccccc2[C@H]2CCC[C@@H](C(=O)O)N2C1=O)C(C)C | -0.781% | 

Compound | activity change, negative = inhibition | Potency
COc1ccc(CN(CCN(C)C)c2ncccn2)cc1 | 7.52% [at 52.9 µM] | 
CCC(C)C1N=C(C)C(C)S1 (stereo not given) |  | 25.2 µM (active)
CCC(CC)C(=O)O | 0.746% | 
Cc1cc(SC2=C(O)C[C@@](CCc3ccc(N)cc3)(C(C)C)OC2=O)c(C(C)(C)C)cc1CO |  | 3.99 µM (active)
CC1(COc2ccc(CC3SC(=O)NC3=O)cc2)CCCCC1 (stereo not given) | 4.87% [at 52.9 µM] | 
COc1ccc(/C=C/S(=O)(=O)NC(=O)c2ccc(C)cc2Cl)cc1 | 42% | 
O=C(Cl)c1ccc(F)c(Cl)c1 | 50% | 
O=C1OC(=O)C2CC=CCC12 (stereo not given) | 9.26% | 
C=CC(=O)OCCCCCCCCCC | 1.35% | 
CCOc1ccc2c(c1)C(C)CC(C)(C)N2 (stereo not given) |  | 7.96 µM (active)
O=c1[nH]nc(-c2ccc([N+](=O)[O-])o2)o1 | 5.48% | 
CCCCOC(=O)C(C)Oc1ccc(Oc2ccc(C(F)(F)F)cn2)cc1 (stereo not given) | 7.94% | 
S=c1[nH][nH]c(=S)s1 | 1.51% | 
O=C(Nc1ccc2c(c1)Cc1ccccc1-2)C(F)(F)F | 2.95% | 
O=C1C=CCCC1 | 7.28% | 
O=C(c1ccc(Cl)cc1)c1ccc(Cl)cc1 | 41% | 
C1CCN(CN2CCCCC2)CC1 | -0.954% | 
CCCC1CCOC(C)S1 (stereo not given) | 4.15% | 
FC1(F)C(F)(F)C(F)(F)C2(F)C(F)(C1(F)F)C(F)(F)C(F)(F)C1(F)C(F)(F)C(F)(F)C(F)(F)C(F)(F)C12F (stereo not given) | 10.6% | 
C=CC(C)CCC=C(C)C (stereo not given) | -2.43% | 
